# Measurements reported in PubChem BioAssay (EPA / NIEHS).
# Records with an inconclusive call do not appear. Calls of active or inactive are those of the source. How the source made its calls, unless noted: active means hit-call score of the fitted dose curve at least 0.9, where 1 is the maximum; inconclusive means response in the unintended direction; inactive means score below 0.9.
# What was measured:
# [1] = Tanguay_ZF_120hpf_PE_legacy: (Legacy) Oregon State University Tanguay Lab 120 Hour Post-fertilization zebrafish Assay for Pericardial Edema (AID 2283640);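 on AC50: potency for increased incidence of pericardial edema versus DMSO baseline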
# Outline: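 Read-out is the presence or absence of pericardial edema at 120 hpf under brightfield, with gain of signal fitted against DMSO controls. Larvae (5D wild-type) were statically exposed at 28C with 0.64% final DMSO.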
# [2] = Tanguay_ZF_120hpf_BRAI_legacy: (Legacy) Oregon State University Tanguay Lab 120 Hour Post-fertilization zebrafish Assay for Brain Malformation (AID 2283641)
# Outline: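 Brain malformation in Tropical 5D zebrafish was recorded as a binary endpoint after static compound exposure from early development to 120 hpf at 28C. Activity was analysed against DMSO as negative control.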
# [3] = Tanguay_ZF_120hpf_SOMI_legacy: (Legacy) Oregon State University Tanguay Lab 120 Hour Post-fertilization zebrafish Assay for Somite Malformation (AID 2283647)
# Outline: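 5D WT zebrafish; chorion removed 4 hpf; 1 embryo/well from 6 hpf; static exposure to 120 hpf, 28C, 0.64% DMSO final. Endpoint: somite malformation, binary, brightfield. Mortality excluded.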
# [4] = Tanguay_ZF_120hpf_PFIN_legacy: (Legacy) Oregon State University Tanguay Lab 120 Hour Post-fertilization zebrafish Assay for Pectoral Fin Malformation (AID 2283648);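 further: each larva judged yes or no for fin defect by brightfield with dead larvae skipped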
# Outline: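 5D WT zebrafish; pronase dechorionation 4 hpf; 1 embryo/well at 6 hpf; static exposure to 120 hpf, 28C, sealed, foil-covered; final DMSO 0.64% v/v; 5 uM trimethyltin chloride positive control; fin defect scored yes/no.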
# [5] = Tanguay_ZF_120hpf_CFIN_legacy: (Legacy) Oregon State University Tanguay Lab 120 Hour Post-fertilization zebrafish Assay for Caudal Fin Malformation (AID 2283649)
# Outline: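 Embryos were collected from Tropical 5D wild-type adults and dechorionated at 4 hpf. At 6 hpf each was exposed, one per well, at 0.64% DMSO and 28C. At 120 hpf fin morphology was scored; dead embryos were excluded.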
# [6] = Tanguay_ZF_120hpf_PIG_legacy: (Legacy) Oregon State University Tanguay Lab 120 Hour Post-fertilization zebrafish Assay for Pigmentation Malformation (AID 2283650)
# Outline: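 Pronase dechorionation at 4 hpf; embryos plated at 6 hpf, one per well; static exposure, sealed and foil-covered, 28C, to 120 hpf; pigmentation read by brightfield, binary; DMSO 0.64% baseline, 5uM trimethyltin chloride positive control.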
# [7] = Tanguay_ZF_120hpf_CIRC_legacy: (Legacy) Oregon State University Tanguay Lab 120 Hour Post-fertilization zebrafish Assay for Circulatory Malformation (AID 2283651)
# Outline: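 Read-out: presence or absence of circulatory malformation at 120 hpf, scored by brightfield microscopy, fitted in the gain-of-signal direction against DMSO baseline. Wild-type 5D larvae were exposed from 6 hpf after enzymatic chorion removal.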
# [8] = read-out: kallikrein-3 (KLK3), KLK3 (gene 354); assay: LTEA_HepaRG_KLK3: Life Technologies and Expression Analysis (LTEA) Assay for kallikrein-3 (KLK3) using HepaRG (AID 2283652; active means hit-call score of the fitted dose curve at least 0.9, where 1 is the maximum; inactive means score below 0.9); conditions: mRNA level, 48 h; actives raise or lower the signal
# Protocol: LTEA_HepaRG is a cell based, multiplexed-readout assay that uses HepaRG, a human liver cell line, with measurements taken at 48 hours after chemical dosing on a 96-well plate.LTEA_HepaRG_KLK3 is one of 102 assay component(s) measured in the LTEA HepaRG cell culture assay. It is a marker of Cellular remodeling.Data from the assay component LTEA_HepaRG_KLK3 was analyzed into 1 endpoint. This assay endpoint, LTEA_HepaRG_KLK3, was analyzed with bidirectional fitting relative to DMSO as the negative control and baseline of activity. Using a type of inducible reporter, measures of mRNA induction for gain or loss-of-signal activity can be used to understand regulation of transcription factor activity. To generalize the intended target to other relatable targets, this assay endpoint is annotated to the protease intended target family, where the subfamily is Cellular remodeling.
# A total of 1060 chemcials from the ToxCast library were tested in eight-point concentration-response experiments. Cell culture and cytotoxicity assays were conducted at Thermo Fisher Scientific's Custom Services facility (Madison, WI). A single lot of human HepaRG cells (Thermo Fisher Scientific, Frederick, MD) was used for the cell culture experiments. 96-well format collagen type I coated plates of human HepaRG cells were prepared using established methods. Briefly, cryopreserved HepaRG cells were thawed, plated at a density of approximately 100,000 cells/well in HepaRG Thaw, Plate, and General Purpose media (HPRG770, Thermo Fisher Scientific), and incubated for 48 hours. 0.5% DMSO was selected as vehicle control to balance the requisite need of DMSO in HepaRG cultures to maintain differentiation (for example, baseline metabolism, proportions of hepatocytes vs. cholangiocytes), while enabling further hepatic receptor pathway activation (for example, PXR and CAR) in response to chemical exposure. 48 hours after plating, the culture medium was replaced with HepaRG Serum-Free Incudtion Media. Cells were exposed to each test chemical in duplicate and maintained in CO2 incubators for another 48 hours. Chemical plates were thawed to room temperature and 200x concentrations of treatment groups were prepared. 8-point conentration-reponse curves were made with the highest exposure at 100 uM, followed by half-log dilutions, all in 0.5% DMSO. Each test plate contained variouse controls, induction positive controls (1mM phenobarbital), cytotoxicity positive controls ([…] aflatoxin B1), vehicle controls (0.5% DMSO), and total lysis controls (0.5% DMSO). Cell morphology images were taken using an Essen IncuCyte FLR automated microscope, with six 96-well plates imaged in about 24 minutes. Images were captured and exported and JPEG files. Spent culture media was transfered to black-well plates for the LDH assay, and remaining media was sorted at -80 C for later use. Cells were treated with RLT buffer and frozen until shipped for gene expression analysis. Total RNA was isolated from the cell suspension in 75 uL of Buffer RLT (Qiagen, Germantown, MD 20874) by Quintiles/Expression Analysis (Durham, NC) using a custom isolation procedure. Total RNA from each plate well was transferred to a preamplification plate. Fluidigm's 96.96 Dynamic ArrayTM (Fluidigm, Amsterdam, the Netherlands) technology was used for gene expression analyses by quantitative reverse transcription polymerase chain reaction (qRT-PCR, performed by Quintiles/Expression Analysis, Durham, NC)89. […]
# [9] = read-out: solute carrier (SLC22A6), SLC22A6 (gene 9356); assay: LTEA_HepaRG_SLC22A6: Life Technologies and Expression Analysis (LTEA) Assay for solute carrier (SLC22A6) using HepaRG (AID 2283653; active means hit-call score of the fitted dose curve at least 0.9, where 1 is the maximum; inactive means score below 0.9); conditions: mRNA level, 48 h; actives raise or lower the signal
# Outline: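 This endpoint tracks SLC22A6 mRNA induction or suppression in human HepaRG cultures after 48 h dosing, concentrations reaching 100 uM. Values derive from bidirectional fitting against DMSO controls.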
# [10] = Tanguay_ZF_120hpf_SWIM_legacy: (Legacy) Oregon State University Tanguay Lab 120 Hour Post-fertilization zebrafish Assay for Swim Bladder Malformation (AID 2283654);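 further: swim bladder malformation in each larva scored yes or no under brightfield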
# Outline: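 Embryos lacking chorions were exposed individually and statically to test chemical from 6 to 120 hpf at 28C, with 0.64% DMSO as vehicle. At 120 hpf, swim bladder malformation was recorded as present or absent by brightfield microscopy.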
SMILES,outcome [1],outcome [2],outcome [3],outcome [4],outcome [5],outcome [6],outcome [7],outcome [8],outcome [9],outcome [10],AC50 [1],AC50 [2],AC50 [4],AC50 [6]
CN1CCCC1=O,inactive,inactive,inactive,inactive,inactive,inactive,inactive,inactive,inactive,inactive,,,,
COCCOCCOC,inactive,inactive,inactive,inactive,inactive,inactive,inactive,,,inactive,,,,
CN1CCN(Cc2cc(-c3ccc4[nH]c(=O)oc4c3)co2)[C@@H](c2ccc(F)cc2)C1,inactive,inactive,inactive,inactive,inactive,inactive,inactive,,,inactive,,,,
COCCOC[C@H](CC1(C(=O)NC2CCC(C(=O)O)CC2)CCCC1)C(=O)Oc1ccc2c(c1)CCC2 (stereo partly specified),inactive,inactive,inactive,inactive,inactive,inactive,inactive,,,inactive,,,,
CC(=O)OC/C=C(\C)CCC=C(C)C,inactive,inactive,inactive,inactive,inactive,inactive,inactive,inactive,inactive,inactive,,,,
CCCCc1ccc2c(n1)[C@@H](c1ccc(OC)cc1C[C@H](C)C(=O)O)[C@H](C(=O)O)[C@H]2c1ccc2c(c1)OCO2,inactive,inactive,inactive,inactive,inactive,inactive,inactive,,,inactive,,,,
Cc1cccc(Nc2cc(Cl)nc(SCC(=O)O)n2)c1C,inactive,inactive,inactive,inactive,inactive,inactive,inactive,,,inactive,,,,
O=C(O)Cc1ccccc1Nc1c(Cl)cccc1Cl,inactive,inactive,inactive,inactive,inactive,inactive,inactive,,,inactive,,,,
COc1ccc(S(=O)(=O)N2C(=O)[C@@](c3ccccc3OC)(N3C[C@H](O)C[C@H]3C(=O)N(C)C)c3cc(Cl)ccc32)c(OC)c1,inactive,inactive,inactive,inactive,inactive,inactive,inactive,,,,,,,
COc1cc(-c2nc(NC(=O)c3cc4cc(C)cc(C)c4n3CC(=O)O)sc2CCC2CCCCC2)c(OC)cc1Cl,inactive,inactive,inactive,inactive,inactive,inactive,inactive,,,inactive,,,,
CCCCCCCCCCC,inactive,inactive,inactive,inactive,inactive,inactive,inactive,inactive,inactive,inactive,,,,
CCCCCCCCCCO,inactive,inactive,inactive,inactive,inactive,inactive,inactive,,,,,,,
Cc1nc(-c2ccc3c(c2)CCN(CCC2CCC(NC(=O)/C=C/c4ccc(F)cc4)CC2)CC3)no1 (stereo unspecified),inactive,inactive,inactive,inactive,inactive,inactive,inactive,,,inactive,,,,
CCCCCC(=O)O,inactive,inactive,inactive,inactive,inactive,inactive,inactive,,,inactive,,,,
CCNc1cccc(C)c1,inactive,inactive,inactive,inactive,inactive,inactive,inactive,,,inactive,,,,
O=C(OCCCCCOC(=O)c1ccccc1)c1ccccc1,inactive,inactive,inactive,inactive,inactive,inactive,inactive,,,inactive,,,,
Cc1nc(C)nc(N2C[C@@H](C)N(c3ccnc([C@@H](C)O)n3)[C@@H](C)C2)n1,inactive,inactive,inactive,inactive,inactive,inactive,inactive,,,inactive,,,,
O=c1c(O)c(-c2ccc(O)c(O)c2)oc2cc(O)cc(O)c12,inactive,inactive,inactive,inactive,inactive,inactive,inactive,,,inactive,,,,
Cc1cc(=O)[nH]c(=S)[nH]1,inactive,inactive,inactive,inactive,inactive,inactive,inactive,,,inactive,,,,
COC(=O)c1ccc(O)cc1,inactive,inactive,inactive,inactive,inactive,inactive,inactive,,,inactive,,,,

SMILES,outcome [1],outcome [2],outcome [3],outcome [4],outcome [5],outcome [6],outcome [7],outcome [8],outcome [9],outcome [10],AC50 [1],AC50 [2],AC50 [4],AC50 [6]
CCCCCCCC=O,inactive,inactive,inactive,inactive,inactive,inactive,inactive,,,inactive,,,,
C=CCc1ccc(O)c(OC)c1,inactive,inactive,inactive,inactive,inactive,inactive,inactive,,,inactive,,,,
Cc1cccc([N+](=O)[O-])c1C,inactive,inactive,inactive,inactive,inactive,inactive,inactive,,,,,,,
CCOC(=O)CCC(=O)OCC,inactive,inactive,inactive,inactive,inactive,inactive,inactive,,,inactive,,,,
CC(=O)C(C)=CC1C(C)=CCCC1(C)C (stereo unspecified),inactive,inactive,inactive,inactive,inactive,inactive,inactive,,,,,,,
CCCCN(CCCC)CCCC,inactive,inactive,inactive,inactive,inactive,inactive,inactive,,inactive,,,,,
O=C(N[C@@H](Cc1ccccc1)[C@@H](O)C(=O)N1C[C@@H](O)[C@@H](O)C1)c1cc2cc(Cl)ccc2[nH]1,inactive,inactive,inactive,inactive,inactive,inactive,inactive,,,inactive,,,,
Cc1ccccc1Cl,inactive,inactive,inactive,inactive,inactive,inactive,inactive,,,inactive,,,,
NCCO,inactive,inactive,inactive,inactive,inactive,inactive,inactive,,,,,,,
Clc1cc(Cl)c(Cl)cc1Cl,inactive,inactive,inactive,,inactive,inactive,inactive,,,inactive,,,,
Cc1ccc(C)c(C)c1,inactive,inactive,inactive,,inactive,inactive,inactive,,inactive,inactive,,,,
COc1cc(S(=O)(=O)O)c(C)cc1N=Nc1c(O)ccc2cc(S(=O)(=O)O)ccc12,inactive,inactive,inactive,,inactive,inactive,,,,inactive,,,,
CC(C)(C)c1cc(O)c(C(C)(C)C)cc1O,,inactive,inactive,,inactive,inactive,inactive,,,inactive,34300 nM (active),,,
Cc1cc(NC(=O)C(=O)O)cc(C)c1Oc1ccc(O)c2c1CCC2,inactive,,inactive,,inactive,,inactive,,,inactive,,546 nM (active),499 nM (active),3.39 nM (active)
CC(C)c1ccc(C(=O)N=C(N)N)cc1S(C)(=O)=O,inactive,inactive,inactive,inactive,inactive,inactive,inactive,,,inactive,,,,
O=[N+]([O-])C(CO)(CO)CO,inactive,inactive,inactive,,inactive,inactive,inactive,,,inactive,,,,
C1CCC(SSC2CCCCC2)CC1,inactive,inactive,inactive,inactive,inactive,,,inactive,inactive,,,,,
CCOc1ccc2c(c1)C(C)=CC(C)(C)N2,inactive,inactive,inactive,inactive,inactive,inactive,inactive,,,inactive,,,,
CCCc1cc(=O)[nH]c(=S)[nH]1,inactive,inactive,inactive,inactive,inactive,inactive,,,,inactive,,,,
